# Laboratory results as given in article PMC11006913.
# Changes are numbered by the printed parent chain.
# Key:
# Assay in all cases: PBM; 200 nM protein, PBS
# Conditions in all cases: dsDNA, one strand shown
# NKX2-4 [1] = target: T1, NKX2-4 (Homo sapiens, UniProt Q9H2Z4 175-261, P217L)
# T1 sequence: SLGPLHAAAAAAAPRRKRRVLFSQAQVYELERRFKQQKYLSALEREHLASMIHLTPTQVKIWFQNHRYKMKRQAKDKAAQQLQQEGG
# NKX2-4 [2] = target: T2, NKX2-4 (Homo sapiens, UniProt Q9H2Z4 175-261, T231S)
# T2 sequence: T1 sequence with L43P, T57S
# NKX2-4 [3] = target: T3, NKX2-4 (Homo sapiens, UniProt Q9H2Z4 175-261)
# T3 sequence: T1 sequence with L43P
# NKX2-4 [4] = target: T4, NKX2-4 (Homo sapiens, UniProt Q9H2Z4 175-261, R246Q)
# T4 sequence: T1 sequence with L43P, R72Q
# PAX4 [5] = target: T5, PAX4 (Homo sapiens, UniProt O43316 9-242, R200K)
# T5 sequence: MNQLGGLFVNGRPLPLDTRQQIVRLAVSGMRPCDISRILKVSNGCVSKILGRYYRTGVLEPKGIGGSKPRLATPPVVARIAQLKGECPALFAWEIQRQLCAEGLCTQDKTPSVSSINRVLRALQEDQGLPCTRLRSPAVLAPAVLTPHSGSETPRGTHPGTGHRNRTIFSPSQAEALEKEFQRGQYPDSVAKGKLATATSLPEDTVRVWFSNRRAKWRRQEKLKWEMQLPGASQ
# PAX4 [6] = target: T6, PAX4 (Homo sapiens, UniProt O43316 9-242)
# T6 sequence: T5 sequence with K192R
# ALX3 [7] = target: ALX3 (Homo sapiens, UniProt O95076 139-225, N203Q)
# Sequence of ALX3 (Homo sapiens, UniProt O95076 139-225, N203Q) (O95076 139-225 N203Q): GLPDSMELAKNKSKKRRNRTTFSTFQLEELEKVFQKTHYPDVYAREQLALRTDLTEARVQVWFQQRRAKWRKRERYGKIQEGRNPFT
# PAX4 [8] = target: T7, PAX4 (Homo sapiens, UniProt O43316 9-242, R200Q)
# T7 sequence: T5 sequence with K192Q
# PAX4 [9] = target: T8, PAX4 (Homo sapiens, UniProt O43316 9-242, F177V)
# T8 sequence: T5 sequence with F169V, K192R
# ALX3 [10] = target: ALX3 (Homo sapiens, UniProt O95076 139-225)
# Sequence of ALX3 (Homo sapiens, UniProt O95076 139-225) (O95076 139-225): as the sequence (O95076 139-225 N203Q) above, with Q65N counted along it
# PAX4 [11] = target: T9, PAX4 (Homo sapiens, UniProt O43316 9-242, F177Y)
# T9 sequence: T5 sequence with F169Y, K192R
# VAX1 [12] = target: VAX1 (Homo sapiens, UniProt Q5SQQ9 86-172)
# Sequence of VAX1 (Homo sapiens, UniProt Q5SQQ9 86-172) (Q5SQQ9 86-172): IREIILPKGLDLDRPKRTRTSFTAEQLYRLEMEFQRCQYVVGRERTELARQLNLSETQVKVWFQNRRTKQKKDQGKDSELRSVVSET
# ALX3 [13] = target: ALX3 (Homo sapiens, UniProt O95076 139-225, L168Q)
# Sequence of ALX3 (Homo sapiens, UniProt O95076 139-225, L168Q) (O95076 139-225 L168Q): as the sequence (O95076 139-225 N203Q) above, with L30Q, Q65N counted along it
# ALX3 [14] = target: ALX3 (Homo sapiens, UniProt O95076 139-225, L168V)
# Sequence of ALX3 (Homo sapiens, UniProt O95076 139-225, L168V) (O95076 139-225 L168V): as the sequence (O95076 139-225 N203Q) above, with L30V, Q65N counted along it
# VAX1 [15] = target: VAX1 (Homo sapiens, UniProt Q5SQQ9 86-172, T142I)
# Sequence of VAX1 (Homo sapiens, UniProt Q5SQQ9 86-172, T142I) (Q5SQQ9 86-172 T142I): as the sequence (Q5SQQ9 86-172) above, with T57I counted along it
# PAX4 [16] = target: T10, PAX4 (Homo sapiens, UniProt O43316 9-242, R227W)
# T10 sequence: T5 sequence with K192R, R219W
# ALX3 [17] = target: ALX3 (Homo sapiens, UniProt O95076 139-225, N203S)
# Sequence of ALX3 (Homo sapiens, UniProt O95076 139-225, N203S) (O95076 139-225 N203S): as the sequence (O95076 139-225 N203Q) above, with Q65S counted along it
# VAX1 [18] = target: VAX1 (Homo sapiens, UniProt Q5SQQ9 86-172, K157R)
# Sequence of VAX1 (Homo sapiens, UniProt Q5SQQ9 86-172, K157R) (Q5SQQ9 86-172 K157R): as the sequence (Q5SQQ9 86-172) above, with K72R counted along it
# ALX4 [19] = target: ALX4 (Homo sapiens, UniProt Q9H161 200-286)
# Sequence of ALX4 (Homo sapiens, UniProt Q9H161 200-286) (Q9H161 200-286): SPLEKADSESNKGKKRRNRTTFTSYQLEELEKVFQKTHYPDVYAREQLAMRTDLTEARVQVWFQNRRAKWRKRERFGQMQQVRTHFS
# ALX4 [20] = target: ALX4 (Homo sapiens, UniProt Q9H161 200-286, Q225E)
# Sequence of ALX4 (Homo sapiens, UniProt Q9H161 200-286, Q225E) (Q9H161 200-286 Q225E): as the sequence (Q9H161 200-286) above, with Q26E counted along it
# PRRX1 [21] = target: PRRX1 (Homo sapiens, UniProt P54821 80-166, F113S)
# Sequence of PRRX1 (Homo sapiens, UniProt P54821 80-166, F113S) (P54821 80-166 F113S): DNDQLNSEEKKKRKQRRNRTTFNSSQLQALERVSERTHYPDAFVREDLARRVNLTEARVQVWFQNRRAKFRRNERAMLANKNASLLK
# PRRX1 [22] = target: PRRX1 (Homo sapiens, UniProt P54821 80-166)
# Sequence of PRRX1 (Homo sapiens, UniProt P54821 80-166) (P54821 80-166): as the sequence (P54821 80-166 F113S) above, with S34F counted along it
sequence,measurement,setting,value
CTCAAGCA,binding signal,NKX2-4 [1],"11.8 upbm affinity estimate (log intensity, higher = more binding, comparable within an allelic series)"
same,binding signal,NKX2-4 [2],"12.1 upbm affinity estimate (log intensity, higher = more binding, comparable within an allelic series)"
same,binding signal,NKX2-4 [3],"11.8 upbm affinity estimate (log intensity, higher = more binding, comparable within an allelic series)"
same,binding signal,NKX2-4 [4],"12.2 upbm affinity estimate (log intensity, higher = more binding, comparable within an allelic series)"
CCCGGCGC,binding signal,NKX2-4 [1],"9.45 upbm affinity estimate (log intensity, higher = more binding, comparable within an allelic series)"
same,binding signal,NKX2-4 [2],"9.31 upbm affinity estimate (log intensity, higher = more binding, comparable within an allelic series)"
same,binding signal,PAX4 [5],"9.17 upbm affinity estimate (log intensity, higher = more binding, comparable within an allelic series)"
same,binding signal,PAX4 [6],"9.1 upbm affinity estimate (log intensity, higher = more binding, comparable within an allelic series)"
same,binding signal,NKX2-4 [3],"9.49 upbm affinity estimate (log intensity, higher = more binding, comparable within an allelic series)"
same,binding signal,ALX3 [7],"7.83 upbm affinity estimate (log intensity, higher = more binding, comparable within an allelic series)"
same,binding signal,PAX4 [8],"9.2 upbm affinity estimate (log intensity, higher = more binding, comparable within an allelic series)"
same,binding signal,PAX4 [9],"9.03 upbm affinity estimate (log intensity, higher = more binding, comparable within an allelic series)"
same,binding signal,ALX3 [10],"7.67 upbm affinity estimate (log intensity, higher = more binding, comparable within an allelic series)"
same,binding signal,NKX2-4 [4],"9.55 upbm affinity estimate (log intensity, higher = more binding, comparable within an allelic series)"
same,binding signal,PAX4 [11],"9.02 upbm affinity estimate (log intensity, higher = more binding, comparable within an allelic series)"
same,binding signal,VAX1 [12],"7.45 upbm affinity estimate (log intensity, higher = more binding, comparable within an allelic series)"
same,binding signal,ALX3 [13],"7.69 upbm affinity estimate (log intensity, higher = more binding, comparable within an allelic series)"
same,binding signal,ALX3 [14],"7.67 upbm affinity estimate (log intensity, higher = more binding, comparable within an allelic series)"
same,binding signal,VAX1 [15],"7.15 upbm affinity estimate (log intensity, higher = more binding, comparable within an allelic series)"
same,binding signal,PAX4 [16],"9.13 upbm affinity estimate (log intensity, higher = more binding, comparable within an allelic series)"
same,binding signal,ALX3 [17],"7.82 upbm affinity estimate (log intensity, higher = more binding, comparable within an allelic series)"
same,binding signal,VAX1 [18],"7.47 upbm affinity estimate (log intensity, higher = more binding, comparable within an allelic series)"
AGATGCCG,binding signal,NKX2-4 [1],"9.76 upbm affinity estimate (log intensity, higher = more binding, comparable within an allelic series)"
same,binding signal,NKX2-4 [2],"9.8 upbm affinity estimate (log intensity, higher = more binding, comparable within an allelic series)"
same,binding signal,ALX4 [19],"8.1 upbm affinity estimate (log intensity, higher = more binding, comparable within an allelic series)"
same,binding signal,NKX2-4 [3],"9.82 upbm affinity estimate (log intensity, higher = more binding, comparable within an allelic series)"
same,binding signal,ALX4 [20],"8.32 upbm affinity estimate (log intensity, higher = more binding, comparable within an allelic series)"
same,binding signal,NKX2-4 [4],"9.91 upbm affinity estimate (log intensity, higher = more binding, comparable within an allelic series)"
AGAGGGCT,binding signal,NKX2-4 [1],"11.7 upbm affinity estimate (log intensity, higher = more binding, comparable within an allelic series)"
same,binding signal,NKX2-4 [2],"11.9 upbm affinity estimate (log intensity, higher = more binding, comparable within an allelic series)"
same,binding signal,NKX2-4 [3],"11.7 upbm affinity estimate (log intensity, higher = more binding, comparable within an allelic series)"
CCCGCCTC,binding signal,NKX2-4 [1],"9.39 upbm affinity estimate (log intensity, higher = more binding, comparable within an allelic series)"
same,binding signal,NKX2-4 [2],"9.25 upbm affinity estimate (log intensity, higher = more binding, comparable within an allelic series)"
same,binding signal,PRRX1 [21],"9.33 upbm affinity estimate (log intensity, higher = more binding, comparable within an allelic series)"
same,binding signal,NKX2-4 [3],"9.39 upbm affinity estimate (log intensity, higher = more binding, comparable within an allelic series)"
same,binding signal,NKX2-4 [4],"9.31 upbm affinity estimate (log intensity, higher = more binding, comparable within an allelic series)"
same,binding signal,PRRX1 [22],"8.99 upbm affinity estimate (log intensity, higher = more binding, comparable within an allelic series)"
GATGAGGA,binding signal,NKX2-4 [1],"11.4 upbm affinity estimate (log intensity, higher = more binding, comparable within an allelic series)"
same,binding signal,NKX2-4 [2],"11.6 upbm affinity estimate (log intensity, higher = more binding, comparable within an allelic series)"
same,binding signal,NKX2-4 [3],"11.3 upbm affinity estimate (log intensity, higher = more binding, comparable within an allelic series)"
CAGCCCAG,binding signal,NKX2-4 [1],"9.47 upbm affinity estimate (log intensity, higher = more binding, comparable within an allelic series)"
same,binding signal,NKX2-4 [2],"9.32 upbm affinity estimate (log intensity, higher = more binding, comparable within an allelic series)"
same,binding signal,NKX2-4 [3],"9.45 upbm affinity estimate (log intensity, higher = more binding, comparable within an allelic series)"
same,binding signal,NKX2-4 [4],"9.54 upbm affinity estimate (log intensity, higher = more binding, comparable within an allelic series)"
ATCGTGCC,binding signal,NKX2-4 [1],"9.86 upbm affinity estimate (log intensity, higher = more binding, comparable within an allelic series)"
same,binding signal,NKX2-4 [2],"9.92 upbm affinity estimate (log intensity, higher = more binding, comparable within an allelic series)"
same,binding signal,NKX2-4 [3],"9.97 upbm affinity estimate (log intensity, higher = more binding, comparable within an allelic series)"
same,binding signal,NKX2-4 [4],"9.95 upbm affinity estimate (log intensity, higher = more binding, comparable within an allelic series)"
GTCTCGCA,binding signal,NKX2-4 [1],"9.7 upbm affinity estimate (log intensity, higher = more binding, comparable within an allelic series)"
same,binding signal,NKX2-4 [2],"9.57 upbm affinity estimate (log intensity, higher = more binding, comparable within an allelic series)"
same,binding signal,NKX2-4 [3],"9.65 upbm affinity estimate (log intensity, higher = more binding, comparable within an allelic series)"
same,binding signal,NKX2-4 [4],"9.64 upbm affinity estimate (log intensity, higher = more binding, comparable within an allelic series)"
CTAGGCCA,binding signal,NKX2-4 [1],"9.82 upbm affinity estimate (log intensity, higher = more binding, comparable within an allelic series)"
same,binding signal,NKX2-4 [2],"9.87 upbm affinity estimate (log intensity, higher = more binding, comparable within an allelic series)"
same,binding signal,NKX2-4 [3],"9.84 upbm affinity estimate (log intensity, higher = more binding, comparable within an allelic series)"
same,binding signal,NKX2-4 [4],"9.9 upbm affinity estimate (log intensity, higher = more binding, comparable within an allelic series)"
CAAGAGGA,binding signal,NKX2-4 [1],"12 upbm affinity estimate (log intensity, higher = more binding, comparable within an allelic series)"
same,binding signal,NKX2-4 [2],"12.3 upbm affinity estimate (log intensity, higher = more binding, comparable within an allelic series)"
same,binding signal,NKX2-4 [3],"12 upbm affinity estimate (log intensity, higher = more binding, comparable within an allelic series)"
same,binding signal,NKX2-4 [4],"12.4 upbm affinity estimate (log intensity, higher = more binding, comparable within an allelic series)"
CGTTGTCC,binding signal,NKX2-4 [1],"9.74 upbm affinity estimate (log intensity, higher = more binding, comparable within an allelic series)"
same,binding signal,NKX2-4 [2],"9.8 upbm affinity estimate (log intensity, higher = more binding, comparable within an allelic series)"
same,binding signal,NKX2-4 [3],"9.79 upbm affinity estimate (log intensity, higher = more binding, comparable within an allelic series)"
same,binding signal,NKX2-4 [4],"9.81 upbm affinity estimate (log intensity, higher = more binding, comparable within an allelic series)"
GCACTACA,binding signal,NKX2-4 [1],"11.7 upbm affinity estimate (log intensity, higher = more binding, comparable within an allelic series)"
same,binding signal,NKX2-4 [2],"11.7 upbm affinity estimate (log intensity, higher = more binding, comparable within an allelic series)"
same,binding signal,NKX2-4 [3],"11.6 upbm affinity estimate (log intensity, higher = more binding, comparable within an allelic series)"
same,binding signal,NKX2-4 [4],"11.9 upbm affinity estimate (log intensity, higher = more binding, comparable within an allelic series)"
GCTATAGC,binding signal,NKX2-4 [1],"9.92 upbm affinity estimate (log intensity, higher = more binding, comparable within an allelic series)"
same,binding signal,NKX2-4 [2],"9.98 upbm affinity estimate (log intensity, higher = more binding, comparable within an allelic series)"
same,binding signal,NKX2-4 [3],"9.84 upbm affinity estimate (log intensity, higher = more binding, comparable within an allelic series)"
same,binding signal,NKX2-4 [4],"9.91 upbm affinity estimate (log intensity, higher = more binding, comparable within an allelic series)"
CGCGGCCC,binding signal,NKX2-4 [1],"9.94 upbm affinity estimate (log intensity, higher = more binding, comparable within an allelic series)"
same,binding signal,NKX2-4 [2],"9.93 upbm affinity estimate (log intensity, higher = more binding, comparable within an allelic series)"
same,binding signal,NKX2-4 [3],"10 upbm affinity estimate (log intensity, higher = more binding, comparable within an allelic series)"
same,binding signal,NKX2-4 [4],"9.94 upbm affinity estimate (log intensity, higher = more binding, comparable within an allelic series)"
ACCGTCTG,binding signal,NKX2-4 [1],"9.6 upbm affinity estimate (log intensity, higher = more binding, comparable within an allelic series)"
same,binding signal,NKX2-4 [2],"9.59 upbm affinity estimate (log intensity, higher = more binding, comparable within an allelic series)"
same,binding signal,NKX2-4 [3],"9.56 upbm affinity estimate (log intensity, higher = more binding, comparable within an allelic series)"
same,binding signal,NKX2-4 [4],"9.61 upbm affinity estimate (log intensity, higher = more binding, comparable within an allelic series)"
CCCAGACG,binding signal,NKX2-4 [1],"9.29 upbm affinity estimate (log intensity, higher = more binding, comparable within an allelic series)"
same,binding signal,NKX2-4 [2],"9.36 upbm affinity estimate (log intensity, higher = more binding, comparable within an allelic series)"
same,binding signal,NKX2-4 [3],"9.37 upbm affinity estimate (log intensity, higher = more binding, comparable within an allelic series)"
same,binding signal,NKX2-4 [4],"9.46 upbm affinity estimate (log intensity, higher = more binding, comparable within an allelic series)"
ATCCGGTG,binding signal,NKX2-4 [1],"9.47 upbm affinity estimate (log intensity, higher = more binding, comparable within an allelic series)"
same,binding signal,NKX2-4 [2],"9.42 upbm affinity estimate (log intensity, higher = more binding, comparable within an allelic series)"
same,binding signal,NKX2-4 [3],"9.41 upbm affinity estimate (log intensity, higher = more binding, comparable within an allelic series)"
same,binding signal,NKX2-4 [4],"9.45 upbm affinity estimate (log intensity, higher = more binding, comparable within an allelic series)"
